This is an account of results in PubChem BioAssay (NCATS).

Test [1] has as its target Calcium and integrin-binding protein 1 (Homo sapiens) (UniProt Q99828). As to the kind of experiment: Primary qHTS for Identification of Calcium Integrin Binding Protein 1 (CIB1) Competitor (AID 1508620; active = well fitted curve in the direction sought with a large enough effect; an effect the other way counts as inactive or inconclusive;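 also: GST tagged CIB1 binding a fluorescein labelled alphaIIb integrin peptide tracer; top concentration of the series differs between compounds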). The procedure, abridged: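 CIB1-GST (1 uM final) and compound incubated 15 min at room temperature before adding FITC-alphaIIb peptide tracer (100 nM final). Competition for binding read by fluorescence polarization (ex 480, em 540) after another 15 min at room temperature.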

In test [2] the target is Cytochrome P450 2D6 (Homo sapiens) (UniProt P10635). As to the kind of experiment: Cytochrome P450 family 2 subfamily D member 6 (CYP2D6) small molecule antagonists: luciferase biochemical (cell-free) qHTS assay (AID 1645840). Also: nearly all actives have a fitted effect of over 55% in size. Also: potency is read from the fitted curve at half-maximal effect. A digest of the protocol: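 P450-Glo luminescent screen: recombinant CYP2D6 enzyme–proluciferin substrate mix preincubated with compound 10 min at room temperature, then NADPH regeneration added for 1 h at room temperature. Detection reagent added for 20 min; luciferin light read as relative luminescence units.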
(Quantitative high-throughput screening tests each substance at several concentrations.)

Inconclusive results are not listed. Where a call stands in place of a potency, no number is given. The source made the active and inactive calls. Unless noted, calls follow the shape of the dose curve; as a rule, active = well fitted curve in the direction sought with a large enough effect in the repeat runs; inconclusive = weak or mixed curves; inactive = no such curve, though single readings can be large; an effect the other way counts as inactive or inconclusive.

Chain of Calcium and integrin-binding protein 1 (Homo sapiens) (Q99828 whole entry, looked up): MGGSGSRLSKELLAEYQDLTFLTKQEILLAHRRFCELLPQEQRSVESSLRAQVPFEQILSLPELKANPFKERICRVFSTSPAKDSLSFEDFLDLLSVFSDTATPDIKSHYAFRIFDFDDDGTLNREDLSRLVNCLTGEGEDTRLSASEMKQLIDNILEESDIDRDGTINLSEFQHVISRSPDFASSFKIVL
Chain of Cytochrome P450 2D6 (Homo sapiens) (P10635 whole entry, looked up): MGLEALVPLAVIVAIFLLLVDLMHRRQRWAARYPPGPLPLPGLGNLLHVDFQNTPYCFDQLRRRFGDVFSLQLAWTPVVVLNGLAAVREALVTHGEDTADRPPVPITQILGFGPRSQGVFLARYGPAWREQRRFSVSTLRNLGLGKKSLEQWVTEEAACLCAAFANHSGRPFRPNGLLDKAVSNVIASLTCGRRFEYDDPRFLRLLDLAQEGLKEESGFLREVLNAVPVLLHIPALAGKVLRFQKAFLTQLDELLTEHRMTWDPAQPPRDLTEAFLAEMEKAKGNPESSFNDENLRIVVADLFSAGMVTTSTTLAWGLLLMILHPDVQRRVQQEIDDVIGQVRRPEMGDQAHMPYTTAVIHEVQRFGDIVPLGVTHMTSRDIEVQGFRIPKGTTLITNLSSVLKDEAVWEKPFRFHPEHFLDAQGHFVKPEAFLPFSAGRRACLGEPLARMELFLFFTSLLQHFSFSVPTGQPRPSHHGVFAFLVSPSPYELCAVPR

Take `Nc1nc(OCc2cc(Br)cs2)c2[nH]cnc2n1`: the Potency result in test [1] was “inactive”. Moreover, the Potency in test [2] is 6.74 µM (active).
The matching figures for `CC(F)(F)CN1CCOc2c(nn(-c3ccccc3Cl)c2-c2ccc(Cl)cc2)C1=O`: “inactive” and 13.5 µM (active).
In the same order, the values of `CCCCC1CCC(c2nc(-c3ccncc3)no2)CC1` (centres undefined) are “inactive” and 0.536 µM (active).
The matching figures for `C#CC(=O)N(c1ccc(OC)cc1OC)C(C(=O)NCC(=O)OCC)c1cccs1` (centres undefined): “inactive” and 12 µM (active).
Regarding `CCCC(Nc1nc(-c2ccc(NC(=O)NCC)c(OC)c2)ncc1C)c1cccnc1` (centres undefined), the Potency entry in test [1] is “inactive”. In addition, the Potency in test [2] was 5.35 µM (active).
As to `CCCCc1ccc(NS(=O)(=O)c2ccc(F)cc2)cc1`, the Potency result in test [1] is “inactive”. Moreover, the Potency in test [2] is 9.52 µM (active).
The matching figures for `CC(C)(C)c1ccc(-c2nc3c(N4CCN(Cc5ccc6nccnc6c5)CC4)cccc3[nH]2)cc1`: “inactive” and “inactive”.
The matching figures for `CC[C@H](C(=O)Nc1ccccc1N1CCCC1)c1ccccc1`: “inactive” and 9.52 µM (active).
The matching figures for `CN(C)[C@@H]1CCc2[nH]c3ccc(NC(=O)c4ccc(F)cc4)cc3c2C1`: “inactive” and “inactive”.
Consider `O=C(Nc1ccc(-c2ccnc(Nc3ccc(N4CCOCC4)cc3)n2)cc1)C1CCCN1` (centres undefined), for which the Potency entry in test [1] and in test [2] was “inactive” throughout.
As for `CCOC(=O)CCNc1cc(N2CCc3ccccc3CC2)nc(-c2cccnc2)n1`, in test [1], the Potency entry is “inactive”. Further, the Potency in test [2] is 10.7 µM (active).
The matching figures for `CC(C)(O)C(=O)N1CCN(c2ccc(C(F)(F)F)c(C3=C(c4c[nH]c5ccccc45)C(=O)NC3=O)c2)CC1`: “inactive” and 21.3 µM (active).
The matching figures for `Cc1cc2c(N3CCCC3)nc(N3CCCC3)nc2n1C`: “inactive” and 3.01 µM (active).
With `Cc1csc2c(N[C@@H](C)CN3CCN(S(=O)(=O)c4ccc(Cl)c(Cl)c4)CC3)ncnc12`, the Potency result in test [1] is “inactive”. Also, in test [2], the Potency was 0.425 µM (active).
`C[C@@H](N[C@H]1CCCC[C@@H]1NC(=O)c1ccc(Cl)cc1)c1cccc2ccccc12`: the Potency entry in test [1] is “inactive”. Besides, the Potency in test [2] is 0.756 µM (active).
For `C=CC(=O)Nc1cc(-n2c(=O)ccc3cnc4ccc(-c5ccc(NS(C)(=O)=O)cc5)cc4c32)ccc1C`, the Potency entry in test [1] and in test [2] was “inactive” in each case.
In the case of `Cc1cccc(-c2[nH]ncc2-c2ccnc3ccccc23)n1`, the Potency result in test [1] and in test [2] was “inactive” throughout.
For `O=C(NCCCCN1CCN(c2cccc(Cl)c2Cl)CC1)c1cc2ccccc2s1`, the Potency result in test [1] is “inactive”. The Potency in test [2] was 0.301 µM (active).
In the same order, the values of `CC(C)(C[C@@](O)(Cc1cc2ccncc2[nH]1)C(F)(F)F)c1cc(F)ccc1O` are “inactive” and 0.134 µM (active).
For the compound `CCNC(=O)N1CCCN(c2ccc(C(=O)NCCc3ccc(Cl)cc3Cl)cc2NC(=O)c2cccc(Cl)c2)CC1`, the Potency result in test [1] is “inactive”. The Potency in test [2] was 4.77 µM (active).
The matching figures for `CCN1CCN(Cc2ccc(C(=O)Nc3ccc(C)c(Oc4ccc5c(c4)CC(=O)N5)c3)cc2C(F)(F)F)CC1`: “inactive” and 16.9 µM (active).
The matching figures for `O=C(NCCN1CCN(c2cccc3c2OCCO3)CC1)c1ccc(F)cc1`: “inactive” and 12 µM (active).
As for `COc1cc2nc(C3CC3)nc(N3CCN(c4ccccc4OC)CC3)c2cc1OC`, in test [1], the Potency entry is “inactive”. In addition, in test [2], the Potency was 21.3 µM (active).
In the same order, the values of `CN1CCN(C2=Nc3ccccc3Nc3ccc(OS(=O)(=O)C(F)(F)F)cc32)CC1` are “inactive” and 3.38 µM (active).
The matching figures for `Cc1ccc(F)cc1S(=O)(=O)N[C@@H]1CCN(Cc2ccc(OC(C)C)cc2)C1`: “inactive” and 0.0169 µM (active).
On to `C[C@H](CN(C)C)Oc1nc(Nc2cc3cccc(Cl)c3cn2)cnc1C#N`, for which, in test [1], the Potency entry is “inactive”. In test [2], the Potency is 0.674 µM (active).
`O=C(C1CCCCC1)N(CCN1CCN(c2ccccc2O)CC1)c1ccccn1`: the Potency result in test [1] was “inactive”. For the same compound, the Potency in test [2] was 10.7 µM (active).
Consider `CCOc1ccc(-n2c(C(C)N(Cc3cccnc3)C(=O)Cc3ccc(F)c(C(F)(F)F)c3)nc3ncccc3c2=O)cc1` (centres undefined), for which the Potency entry in test [1] is “inactive”. In addition, the Potency in test [2] was 23.9 µM (active).
As for `COC(=O)N1CCC(n2ncc3c(N4CCOCC4)nc(-c4ccc(NC(=O)NC5CC5)cc4)nc32)CC1`, the Potency entry in test [1] is “inactive”. In addition, the Potency in test [2] was 16.9 µM (active).
Consider `c1ccc(-c2ccc(CNc3nc(-c4ccccn4)nnc3-c3ccccc3)cc2)cc1`, for which the Potency result in test [1] was “inactive”. In addition, the Potency in test [2] was 2.68 µM (active).
The matching figures for `N#Cc1cc(-c2ccnc(Nc3ccc(N4CCOCC4)cc3)n2)ccc1OC1CCOCC1`: “inactive” and “inactive”.
The matching figures for `CCN1CCN(Cc2ccc(NC(=O)c3ccc(C)c(Oc4ccnc5[nH]ccc45)c3)cc2C(F)(F)F)CC1`: “inactive” and 10.7 µM (active).
As to `O=C(OC1CN2CCC1CC2)N1CCc2ccccc2C1c1ccccc1` (centres undefined), in test [1], the Potency entry was “inactive”. The Potency in test [2] is 19 µM (active).
The matching figures for `c1cc(NCCc2c[nH]c3ccccc23)cc(Nc2ccncc2)c1`: “inactive” and 0.477 µM (active).
The matching figures for `CC(=O)Nc1nc(C)c(-c2nc(N3CCCC(O)C3)no2)s1` (centres undefined): “inactive” and 4.25 µM (active).
With `Cc1nc(C#Cc2ccnc(Cl)c2)c(C)n1-c1ccc(OC(F)(F)F)cc1`, the Potency entry in test [1] was “inactive”. In addition, the Potency in test [2] was 10.7 µM (active).
In the same order, the values of `N#Cc1cccc(C(=O)Nc2cc(-c3ccccc3)nn2-c2ccccc2)c1` are “inactive” and “inactive”.
